The supplement of paper PMC12669032

Legend:
Assay in all cases: growth AUC relative to DMSO control (median of replicates) (fraction); higher = more growth (less inhibition), active = hit call of the paper
Details in all cases: 20 µM; 24 h;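 active = AUC reduced over 20% with Padj below 0.05 in at least 2 of 3 replicates; inactive = otherwise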
Akkermansia muciniphila = system: Akkermansia muciniphila
Outline: (§1)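 Hourly OD600 readings over 24 h tracked anaerobic gut bacterial monocultures grown at 37 °C in mGAM from OD600 0.05 with 20 µM compound (1% DMSO). After the minimum OD was set to 0, area under the growth curve was normalised to the plate median of solvent-only wells, or to row and column medians on the industrial chemical plate. Values are medians of three biological replicates grown on separate days.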

Bacteroides caccae = system: Bacteroides caccae
Outline: as §1

Bacteroides clarus = system: Bacteroides clarus
Outline: as §1

Bacteroides dorei = system: Bacteroides dorei
Outline: as §1

Bacteroides stercoris = system: Bacteroides stercoris
Outline: as §1

[1] = system: Bacteroides thetaiotaomicron
Outline: as §1

Bacteroides uniformis = system: Bacteroides uniformis
Outline: as §1

[2] = system: Bifidobacterium longum subsp. longum
Outline: as §1

Clostridium difficile = system: Clostridium difficile
Outline: as §1

Collinsella aerofaciens = system: Collinsella aerofaciens
Outline: as §1

Coprococcus comes = system: Coprococcus comes
Outline: as §1

Escherichia coli ED1a = system: Escherichia coli ED1a
Outline: as §1

Escherichia coli IAI1 = system: Escherichia coli IAI1
Outline: as §1

Eubacterium rectale = system: Eubacterium rectale
Outline: as §1

[3] = system: Fusobacterium nucleatum subsp. animalis
Outline: as §1

Lactobacillus gasseri = system: Lactobacillus gasseri
Outline: as §1

Lactobacillus paracasei = system: Lactobacillus paracasei
Outline: as §1

Odoribacter splanchnicus = system: Odoribacter splanchnicus
Outline: as §1

[4] = system: Parabacteroides distasonis
Outline: as §1

Parabacteroides merdae = system: Parabacteroides merdae
Outline: as §1

Measured: growth AUC

Nc1ccc(Cc2ccc(N)c(Cl)c2)cc1Cl
inactive: Akkermansia muciniphila 0.988 | Bacteroides caccae 0.994 | Bacteroides clarus 0.981 | Bacteroides dorei 1.01 | Bacteroides stercoris 0.931 | [1] 0.971 | Bacteroides uniformis 0.968 | [2] 1.02 | Clostridium difficile 1 | Collinsella aerofaciens 1 | Coprococcus comes 1 | Escherichia coli ED1a 1.01 | Escherichia coli IAI1 1.01 | Eubacterium rectale 1.01 | [3] 0.997 | Lactobacillus gasseri 1.04 | Lactobacillus paracasei 1.07 | Odoribacter splanchnicus 1.11 | [4] 1.08 | Parabacteroides merdae 1

COP(=S)(OC)Oc1ccc(SC)c(C)c1
inactive: Akkermansia muciniphila 0.903 | Bacteroides caccae 0.943 | Bacteroides clarus 0.952 | Bacteroides dorei 1 | Bacteroides stercoris 0.995 | [1] 1.03 | Bacteroides uniformis 0.977 | [2] 0.963 | Clostridium difficile 1.03 | Collinsella aerofaciens 0.977 | Coprococcus comes 1.02 | Escherichia coli ED1a 0.997 | Escherichia coli IAI1 0.987 | Eubacterium rectale 0.878 | [3] 1.08 | Lactobacillus gasseri 1.01 | Lactobacillus paracasei 1.02 | Odoribacter splanchnicus 1 | [4] 0.915 | Parabacteroides merdae 0.953

CCOP(=S)(Oc1cnc(C(C)(C)C)nc1)OC(C)C (stereo not given)
inactive: Akkermansia muciniphila 0.912 | Bacteroides caccae 0.973 | Bacteroides clarus 0.94 | Bacteroides dorei 1.02 | Bacteroides stercoris 0.977 | [1] 1.01 | Bacteroides uniformis 0.974 | [2] 0.97 | Clostridium difficile 1 | Collinsella aerofaciens 1.03 | Coprococcus comes 0.998 | Escherichia coli ED1a 1.01 | Escherichia coli IAI1 0.985 | Eubacterium rectale 0.811 | [3] 1.02 | Lactobacillus gasseri 1.11 | Lactobacillus paracasei 0.988 | Odoribacter splanchnicus 1.07 | [4] 1.03 | Parabacteroides merdae 0.995

C1=Cc2cccc3cccc1c23
inactive: Akkermansia muciniphila 1.01 | Bacteroides caccae 1.02 | Bacteroides clarus 0.996 | Bacteroides dorei 1.02 | Bacteroides stercoris 1.03 | [1] 1.01 | Bacteroides uniformis 1 | [2] 0.946 | Clostridium difficile 1 | Collinsella aerofaciens 0.995 | Coprococcus comes 1.01 | Escherichia coli ED1a 1.02 | Escherichia coli IAI1 1.01 | Eubacterium rectale 0.988 | [3] 1.02 | Lactobacillus gasseri 0.975 | Lactobacillus paracasei 1.04 | Odoribacter splanchnicus 0.99 | [4] 0.889 | Parabacteroides merdae 1.02

COP(=O)(OC)O/C(C)=C/C(=O)N(C)C
inactive: Akkermansia muciniphila 1.15 | Bacteroides caccae 1.01 | Bacteroides clarus 0.988 | Bacteroides dorei 0.993 | Bacteroides stercoris 1.02 | [1] 0.988 | Bacteroides uniformis 1.02 | [2] 0.989 | Clostridium difficile 0.987 | Collinsella aerofaciens 0.996 | Coprococcus comes 1 | Escherichia coli ED1a 1 | Escherichia coli IAI1 0.997 | Eubacterium rectale 1.01 | [3] 0.937 | Lactobacillus gasseri 1.08 | Lactobacillus paracasei 1.06 | Odoribacter splanchnicus 0.972 | [4] 0.905 | Parabacteroides merdae 0.994

CCc1ccc(C(=O)NN(C(=O)c2cc(C)cc(C)c2)C(C)(C)C)cc1
inactive: Akkermansia muciniphila 0.924 | Bacteroides caccae 1.03 | Bacteroides clarus 0.993 | Bacteroides dorei 0.987 | Bacteroides stercoris 0.875 | [1] 0.976 | Bacteroides uniformis 0.955 | [2] 0.911 | Clostridium difficile 0.965 | Collinsella aerofaciens 1 | Coprococcus comes 0.987 | Escherichia coli ED1a 1.01 | Escherichia coli IAI1 0.999 | Eubacterium rectale 0.937 | [3] 0.882 | Lactobacillus gasseri 0.98 | Lactobacillus paracasei 1.04 | Odoribacter splanchnicus 0.926 | [4] 1.03 | Parabacteroides merdae 0.945

CNC(=O)Oc1cccc2c1OC(C)(C)O2
inactive: Akkermansia muciniphila 0.915 | Bacteroides caccae 1.07 | Bacteroides clarus 1.01 | Bacteroides dorei 0.982 | Bacteroides stercoris 1.02 | [1] 1.04 | Bacteroides uniformis 0.997 | [2] 1.06 | Clostridium difficile 1.06 | Collinsella aerofaciens 1 | Coprococcus comes 1.02 | Escherichia coli ED1a 1 | Escherichia coli IAI1 0.993 | Eubacterium rectale 0.967 | [3] 1.01 | Lactobacillus gasseri 1.11 | Lactobacillus paracasei 0.984 | Odoribacter splanchnicus 1.02 | [4] 1.02 | Parabacteroides merdae 1.02

CO/N=C(/C(=O)OC)c1ccccc1COc1ccccc1C
inactive: Akkermansia muciniphila 0.899 | Bacteroides caccae 0.979 | Bacteroides clarus 0.957 | Bacteroides dorei 0.964 | Bacteroides stercoris 0.993 | [1] 0.907 | Bacteroides uniformis 0.955 | [2] 0.874 | Clostridium difficile 1.02 | Collinsella aerofaciens 0.991 | Coprococcus comes 0.996 | Escherichia coli ED1a 0.955 | Escherichia coli IAI1 0.993 | Eubacterium rectale 0.939 | [3] 1.02 | Lactobacillus gasseri 1.01 | Lactobacillus paracasei 0.881 | Odoribacter splanchnicus 0.92 | [4] 0.944 | Parabacteroides merdae 0.927

Clc1ccc(C2(Cn3cncn3)OCCO2)c(Cl)c1
inactive: Akkermansia muciniphila 1.03 | Bacteroides caccae 0.932 | Bacteroides clarus 0.984 | Bacteroides dorei 0.934 | Bacteroides stercoris 0.815 | [1] 0.916 | Bacteroides uniformis 0.985 | [2] 1.01 | Clostridium difficile 0.956 | Collinsella aerofaciens 0.913 | Coprococcus comes 0.966 | Escherichia coli ED1a 0.98 | Escherichia coli IAI1 0.979 | Eubacterium rectale 1.03 | [3] 0.988 | Lactobacillus gasseri 0.937 | Lactobacillus paracasei 0.946 | Odoribacter splanchnicus 0.923 | [4] 1.01 | Parabacteroides merdae 0.954
